39 molecules from PubChem BioAssay can be followed below.

“And” between values parts separate entries of the source, which are not always exact repeats. Equal entries are not always repeated. The source made the active and inactive calls.

The experiment can be described thus: growth modulation of vineyard yeast isolate – strain RM11-1a, OD600, basal, 24 h, primary screen (AID 1177).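 Further: cultures grown under basal conditions with no added stressor; test concentration not given here.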 The conditions noted are these: S. cerevisiae RM11-1a growth, OD600, 24 h; higher = more signal, called active from +8 up or from −8 down.
As for `CO[C@H]1COC(=O)CC=C[C@@H](C)COC(=O)[C@H](CCSC)NC(=O)CC=C[C@@H]1C`, the z-score was -0.177 (inactive) and -0.642 (inactive).
The same measure for `C=CCN(CCCCC)C(=O)C1N(C(C)(C)CO)C(=O)C2C(C(=O)O)C3C=CC21O3` (centres undefined): -1.01 (inactive) and -1.15 (inactive); for `C=CCN1C(=O)[C@]2(O[C@H](CCn3cc(CCO)nn3)[C@@H]([Si](C)(C)c3ccc(OC)cc3)[C@@H]2C)c2cc(N3C(=O)c4cccc5cccc3c45)ccc21`: 4.03 (inactive) and 3.23 (inactive); for `CCC[C@@H]1C[C@@]1(CCC)[C@@H](NC(=O)c1ccc(-c2ccccc2)cc1)c1cccc(Cl)c1`: 0.38 (inactive) and 1.47 (inactive).
The same measure for `C[C@@H]1CC[C@H]2C(=O)O[C@H](CN=[N+]=[N-])CN2[C@H]1c1ccc(Br)cc1`: -0.505 (inactive) and 1.67 (inactive).
Turning to `C[C@@H]1CN2[C@@H](CC[C@@H](C)[C@@H]2c2ccc(Br)cc2)C(=O)O1`, the z-score is 0.999 (inactive) and -1.13 (inactive).
The same measure for `COc1ccc(O[C@H]2C=C[C@@H](c3ccccc3)O[C@@H]2COC(=O)CCC(C)=NO[C@H](C)c2cn([C@H](CO)Cc3ccccc3)nn2)cc1`: 0.581 (inactive) and 1.67 (inactive).
Consider `CON(C)C(=O)c1nnc2c3ccccc3n(S(=O)(=O)c3ccc(C)cc3)c2n1`, for which the z-score was -0.469 (inactive) and -0.226 (inactive).
The same measure for `COc1ccc(COC(=O)NN=C2C[C@@H](O)[C@@H](O)[C@@H]3[C@@H]4C(=O)N(C(C)(C)C)C(=O)[C@@H]4CC[C@H]23)cc1`: -1.94 (inactive); for `COC(=O)C1=C(C)N(Cc2ccccc2)[C@]23O[C@](C(=O)OC)(C(=O)N2[C@@H]1c1ccccc1)[C@@H](C(=O)OC)[C@H]3C(=O)OC`: 1.62 (inactive) and 0.72 (inactive); for `C[C@@H]1CC[C@H]2C(=O)NC[C@@H](O)CN2[C@H]1c1ccc(Br)cc1`: -0.154 (inactive) and 0.502 (inactive).
Next, `C#CCCCON=C1C[C@@H](O)[C@@H](O)[C@@H]2[C@@H]3C(=O)N(C4CCCCC4)C(=O)[C@@H]3CC[C@H]12`: -0.126 (inactive); `C[C@@H]1CC[C@@H](C(=O)O)N[C@H]1c1ccc(-c2ccco2)cc1`: -0.0212 (inactive).
For the molecule `C=CCN(C(=O)C1N(C(C)(C)CO)C(=O)C2C(C(=O)O)C3C=CC21O3)C(C)(C)C` (centres undefined), the z-score was 1.16 (inactive) and 1.25 (inactive).
In the case of `C=CCN(C(=O)C(c1cccs1)N(C(=O)/C=C\C(=O)O)c1ccc(CCO)cc1)C(C)(C)C` (centres undefined), the z-score was -0.0345 (inactive) and -0.122 (inactive).
Next, `Cc1ccc(S(=O)(=O)N[C@H]2COC(=O)[C@@H](Cc3ccccc3)NC(=O)[C@@H](C)COC(=O)CC=C[C@@H]2C)cc1`: 0.0658 (inactive) and 0.0386 (inactive); `CC(C)[Si]1(C(C)C)OCc2cc(CCCc3cc4c(c(CCc5ccccc5)n3)[Si](C(C)C)(C(C)C)OC4)nc(CCc3ccccc3)c21`: -0.656 (inactive) and 0.13 (inactive).
The same measure for `O=c1n(-c2ccccc2)c(=O)n2n1CC[C@@H]1C(=NOC[C@@H](O)COCc3ccco3)[C@H]3O[C@H]3[C@@H](O)[C@@H]12`: -0.37 (inactive) and 0.962 (inactive); for `O=C1C[C@]2(c3ccc([N+](=O)[O-])cc3)C(=O)N(Cc3ccccc3)c3cc(CO)ccc3[C@H]2N1C1CCCCC1`: 0.029 (inactive) and -0.21 (inactive); for `CCOC(=O)[C@H](CC(C)C)NC(=O)CCC1CC(OC(=O)NCc2cccc3ccccc23)CC2(CCCC(COC(=O)NCc3ccccc3)O2)O1` (some centres undefined): -0.527 (inactive).
Next, `CCOC(=O)c1ccc(NC(=O)O[C@H]2[C@H](OC(=O)Nc3ccccc3)[C@H](OC(=O)Nc3ccccc3)[C@@H](OC)O[C@@H]2CO)cc1`: 2.14 (inactive) and 0.971 (inactive); `CC[C@@H]1C(Sc2ccccc2)C(C(=O)O)[C@H](c2ccc(C)cc2)N1S(=O)(=O)c1ccc(C)cc1` (some centres undefined): -0.112 (inactive) and -1.09 (inactive); `CCCC[C@@H]1CN2[C@@H](CC[C@@H](C)[C@@H]2c2ccc(Br)cc2)C(=O)O1`: 0.229 (inactive) and -0.0641 (inactive).
`C=CCN(CCCCC)C(=O)C(c1cccs1)N(C(=O)/C=C\C(=O)O)c1ccc(CCO)cc1` (centres undefined): the z-score was 0.741 (inactive) and 0.428 (inactive).
The same measure for `C=C(C)C(=O)OC[C@@H]1CN2[C@@H](CC[C@@H](C)[C@@H]2c2ccc(Br)cc2)C(=O)O1`: 0.361 (inactive); for `COC(=O)C1=C2N(Cc3ccccc3)C(C)=C(C(=O)OC)[C@@H](c3ccccc3)N2C(=O)[C@](O)(C(=O)OC)C1`: -0.321 (inactive) and 0.0615 (inactive).
As to `C=C[C@@H](C)[C@@H](O)c1ccc(OCCO)cc1`, the z-score is 0.909 (inactive) and 1.21 (inactive).
Consider `C=CCN(Cc1ccccc1)C(=O)C1N(C(C)(C)CO)C(=O)C2C(C(=O)O)C3C=CC21O3` (centres undefined), for which the z-score is -1.32 (inactive) and -0.417 (inactive).
Next, `C=CCN(C(=O)C1N(C(C)(C)CO)C(=O)C2C(C(=O)O)C3C=CC21O3)c1ccc(OC)cc1` (centres undefined): 0.643 (inactive) and 1.4 (inactive).
The same measure for `COC(=O)c1c2oc(c1C(=O)OC)C(=O)N[C@@H](Cc1ccccc1)Cn1cc(nn1)C1(CCCCC1)NC(=O)N[C@H](CO)CC2`: -0.0882 (inactive) and -0.376 (inactive).
As for `C=C[C@H](C)[C@H](O)c1ccc(O)c2ccccc12`, the z-score was -1.6 (inactive) and -2.52 (inactive).
Next, `CCOC(=O)C[C@H]1[C@H](OC(=O)c2ccccc2-c2ccccc2)[C@@H](NC(=O)Cc2ccc(OC)cc2)c2cc(OCCCO)ccc2N1C(=O)c1ccc2ccccc2n1`: -0.484 (inactive) and -0.0944 (inactive).
Next, `CC(C)OC(=O)C=C1C[C@@H](c2ccccc2)O[C@@H](c2ccccc2)O1`: 0.306 (inactive) and 0.904 (inactive); `COC(=O)C1=C(C)N(Cc2ccccc2)C2=C(C(=O)c3ccccc3)[C@H](c3ccccc3)[C@@](O)(C(=O)OC)C(=O)N2[C@@H]1c1ccccc1`: 1.27 (inactive) and 0.504 (inactive); `COC(=O)[C@@]1(Cc2ccc(F)cc2)[C@H]2c3cc(C(=O)N4CCCC4)n(Cc4c(CO)[nH]cc(C)c4=O)c3C[C@H]2CN1C(=O)c1ccccc1`: 1.33 (inactive) and 1.72 (inactive).
`C[N+](C)(C)CCCCCCNC(=O)[C@H]1C[C@H]2C(=O)N[C@@H](CCCC[N+](C)(C)C)C(=O)N2[C@H]1c1ccc(O)cc1`: the z-score was 0.281 (inactive) and 0.826 (inactive).
As for `CC(CO)N1C(=O)[C@@H]2C3C(=O)OCCC=C[C@H]3OC23C=CCN(CCN2CCOCC2)C(=O)[C@@H]13` (some centres undefined), the z-score is 0.819 (inactive) and -0.631 (inactive).
For the molecule `CCCC[C@@H]1CN2[C@H](c3ccc(Br)cc3)[C@@H](C)CC[C@H]2C(=O)O1`, the z-score was 0.434 (inactive) and -0.478 (inactive).
For `CO[C@H]1COC(=O)CC=C[C@H](C)[C@H](OC)COC(=O)[C@@H](C)COC(=O)CC=C[C@@H]1C`, the z-score is -0.436 (inactive) and -0.638 (inactive).
